This passage reports inhibition results from PubChem BioAssay AID1626 (SRMLSC, 2009).

Among all 220,000 compounds or so, about 2,000 (0.91%) were called active. Another 2% or so got no clear call; they are omitted. Rule as the data show it: inconclusive = inhibition above about 80% without an active follow-up result; inactive = below that; test concentration not stated here. A selection follows. Potency and affinity values are given separately.

The nature of this assay: M. tuberculosis H37Rv growth inhibitors, H37Rv strain (AID 1626).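 Also: bacteria incubated seven days before Alamar blue readout; 0% = bacteria only wells and 100% = bacteria with antibiotic wells.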 The conditions noted are these: hits give high values, concentration not given here.
As a reminder, the inhibition is the relative decrease from the control value, in per cent. As to `Cc1cc2nnc(SCC(=O)NCC3CCCO3)n2c2ccccc12` (configuration not stated), the inhibition is -6.93% (inactive).
The same measure for `Cc1ccc(-c2csc(/C(C#N)=C/Nc3ccccc3SC(F)(F)F)n2)c(C)c1`: -7.14% (inactive).
Then `COc1cc(C2c3c(oc4ccccc4c3=O)C(=O)N2Cc2cccnc2)cc(OC)c1OC` (configuration not stated), with 1.59% (inactive); and `CCN(C(=O)CN1c2ccccc2CC1C)c1c(N)n(Cc2ccccc2)c(=O)[nH]c1=O` (configuration not stated), with 3.3% (inactive); and `CSc1nc2ccc(NC(=O)C3CC(=O)N(Cc4ccco4)C3)cc2s1` (configuration not stated), with 7.1% (inactive).
As for `CC(=O)c1cccc(NC(=O)C2CC(=O)N(Cc3ccccc3)C2)c1` (configuration not stated), the inhibition is -1.4% (inactive).
As to `O=C(NNS(=O)(=O)c1ccccc1C(F)(F)F)c1cccc(S(=O)(=O)Nc2ccccc2Cl)c1`, the inhibition is 5.57% (inactive).
Regarding `CC(C)CNS(=O)(=O)c1ccc(CCC(=O)N2CCN(c3ccccc3)CC2)cc1`, the inhibition was 0.62% (inactive).
With `Nc1c(C(=O)NCC2CCCO2)sc2nc3c(c(-c4ccco4)c12)CC/C3=C\c1ccco1` (configuration not stated), the inhibition was -3.62% (inactive).
For `O=[N+]([O-])c1cc(S(=O)(=O)C(F)(F)F)ccc1N1CCN(c2ccccc2)CC1`, the inhibition is 26.1% (inactive).
On to `O=[N+]([O-])c1cc(S(=O)(=O)Nc2ccccc2)ccc1N1CCN(c2ccc(O)cc2)CC1`, for which the inhibition was 3.41% (inactive).
For the molecule `CC(C)c1nc2sc3c(NCc4ccccc4)ncnc3c2c2c1COC(C)(C)C2`, the inhibition was -2.03% (inactive).
Consider `Cc1ccc(N/C(N)=N/c2nc3c(c(=O)[nH]2)CCCC3)c(C)c1`, for which the inhibition was 6.84% (inactive).
As for `COc1ccc(C)cc1N/C(N)=N/c1nc(C)cc(C)n1`, the inhibition was -4.57% (inactive).
As for `S=C1NC2(CCCCC2)Cc2ccccc21`, the inhibition was 4.66% (inactive).
As to `Cc1sc2nc(-c3cccnc3)[nH]c(=O)c2c1-c1ccccc1`, the inhibition was -0.42% (inactive).
The same measure for `COc1ccc(C=C2C(=O)c3ccccc3C2=O)cc1O`: 1.77% (inactive); for `Cc1ccccc1/C=C1\CCCc2ccccc2C1=O`: 5.73% (inactive).
As for `COc1cc(/C=c2\s/c(=C\C(=O)C(C)(C)C)[nH]c2=O)cc(OC)c1OC`, the inhibition was 66.3% (inactive).
As to `CCc1ccc(/C=C(\C)C(=O)c2c(C)cc(C)[nH]c2=O)cc1`, the inhibition is 5.72% (inactive).
On to `COc1cccc(/C=c2\s/c(=C/C(=O)c3ccc(C)cc3)[nH]c2=O)c1OC`, for which the inhibition was 17.8% (inactive).
`CC(C)(C)C(=O)/C=c1\[nH]c(=O)/c(=C\c2ccc(C#N)cc2)s1`: the inhibition is 75.3% (inactive).
As for `CC(C)(C)C(=O)/C=c1\[nH]c(=O)/c(=C\c2ccccc2F)s1`, the inhibition is 79.9% (inactive).
As to `COc1ccc(/C=C2\SC(c3ccc(C)cc3)=NC2=O)cc1OC`, the inhibition was -10.8% (inactive).
For `Cc1ccc(C2NC(=O)CCC2[N+](=O)[O-])cc1` (configuration not stated), the inhibition is 1.52% (inactive).
Then `NS(=O)(=O)c1ccc(NC(=O)C(Sc2ccccc2)c2ccccc2)cc1` (configuration not stated), with 2.33% (inactive); and `COc1cccc(CNC(=O)c2ccc3nc[nH]c3c2)c1`, with -1.98% (inactive); and `O=C(COc1ccc(Br)cc1)NCc1cn2ccccc2n1`, with -2.73% (inactive).
`NC1=NC(=O)/C(=C\C=C\c2ccccc2)S1`: the inhibition is 2.56% (inactive).
For the molecule `CCCOc1ccc(/C=N/NC(=O)C(C)Sc2ccccn2)cc1OCC` (configuration not stated), the inhibition was 4.45% (inactive).
As for `COc1cccc(/C=c2\s/c(=C\C(=O)C(C)(C)C)[nH]c2=O)c1`, the inhibition was 8.13% (inactive).
The same measure for `Cc1cccc(/C=C2\CS/C(=C\c3cccc(C)c3)C2=O)c1`: -5.7% (inactive); for `Cc1cc(NC(=O)C(=O)c2cn(C)c3ccccc23)no1`: -4.05% (inactive); for `CCC(=O)Nc1cccc(C2=NOC3(C2)C[C@@H](C(N)=O)N(C(=O)C2(C)CC2)C3)c1` (some centres not stated): -7.53% (inactive).
In the case of `O=C(COC(=O)c1ccc(Br)cc1)NCCN1C(=O)CSC1=O`, the inhibition is -0.22% (inactive).
Take `O=C(CN1C(=O)c2cccc3cccc1c23)Nc1ccccc1C(=O)NCc1ccco1`: the inhibition was -8.25% (inactive).
`COc1ccc(C2C(C(=O)Nc3ccc4c(c3)OCCO4)c3ccccc3C(=O)N2C)cc1` (configuration not stated): the inhibition was -5.2% (inactive).
In the case of `CC1=C(C(=O)Nc2ccccc2C)C(c2cccs2)NC(=S)N1` (configuration not stated), the inhibition was -1.29% (inactive).
With `O=S(=O)(c1ccc(F)cc1)c1snnc1-c1ccccc1`, the inhibition was -0.36% (inactive).
In the case of `O=S(=O)(c1ccc(Cl)cc1)c1snnc1-c1ccccc1`, the inhibition was -9.09% (inactive).
On to `O=C(CNC(=S)N(Cc1ccccc1F)C1CCCCC1)NC1CC1`, for which the inhibition is -3.6% (inactive).
In the case of `O=C(Nc1ccc2sccc2c1)c1ccc(Cl)s1`, the inhibition is 59.4% (inactive).
As for `Cc1ccc(/C=C/C(=O)Nc2ccc([N+](=O)[O-])cc2)o1`, the inhibition is 6.87% (inactive).
In the case of `O=C(O)/C=C/c1ccc([N+](=O)[O-])o1`, the inhibition was 7.14% (inactive).
With `CCOC(=O)/C=c1\s/c(=C(\C#N)C(N)=O)n(-c2ccccc2)c1=O`, the inhibition was 2.26% (inactive).
Take `COc1cc(/C=N/NC(=O)c2cnccn2)cc(OC)c1OC`: the inhibition is -6.81% (inactive).
Take `CC1(C)CCCC2=C1CC1C(=O)N(N)C(=O)C1C2` (configuration not stated): the inhibition is 2.05% (inactive).
Then `COc1ccc(Nc2cccccc2=O)cc1`, with 1.3% (inactive).
As to `c1ccc(Nc2cccc3c(Nc4ccccc4)cccc23)cc1`, the inhibition was -3.47% (inactive).
Regarding `Cc1ccc(Nc2ccccc2)cc1`, the inhibition was 6.23% (inactive).
The same measure for `Nc1ccccc1Nc1cccc(C(F)(F)F)c1`: 6.41% (inactive); for `COc1ccc(Nc2ccc(OC)cc2)cc1`: 47% (inactive); for `Cc1ccc(Nc2ccc(C(=O)O)cc2N)cc1`: -7.86% (inactive).
The same measure for `FC(F)(F)c1nc2ccccc2nc1N/N=C/c1c(Cl)cccc1Cl`: 9.85% (inactive); for `COCCN(C(=S)Nc1ccc(C)cc1C)C(C)c1ccco1` (configuration not stated): -7% (inactive).
On to `CSc1ncccc1C(=O)OCC(=O)c1ccccc1Br`, for which the inhibition is -4.85% (inactive).
With `CCOC(=O)c1cc(NC(=O)N2CCOCC2)c(C)nc1C`, the inhibition is -1.72% (inactive).
Regarding `CC(C)CNc1cc(N2CCCC2)ccc1[N+](=O)[O-]`, the inhibition was 4.85% (inactive).
Regarding `CCCCCSc1nc2c(c(=O)[nH]c(=O)n2C)n1C`, the inhibition was 11.1% (inactive).
The same measure for `C/C(=C\C(=O)c1ccc(Br)cc1)NCc1ccc(C)cc1`: 4.34% (inactive); for `CCOc1cc(S(=O)(=O)N2CCOCC2)ccc1F`: -1.04% (inactive).
With `CC(C)[C@H](NS(=O)(=O)/C=C/c1ccccc1)C(=O)OCC(=O)NC(N)=O`, the inhibition is 0.26% (inactive).
